Experiment [1] in a line: inhibitors of TNFa-induced NFkB p65 translocation, primary screen, imaging, HUVEC, MLSMR starter and 10KST1 sets (AID 438;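 active = inhibition above 20% together with a positive visual image hit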;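 also: compound added about 3h40 before a 20 min TNFalpha stimulation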;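 as to inhibition: signal is the nuclear over cytoplasmic p65 intensity ratio per well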). The conditions noted are these: HUVEC TNFa-induced p65 nuclear translocation; cell count: measured here: nuclei count (cytotoxicity indicator), at 2.08 µM; inhibition: at 2 µM, stronger effect = higher value, 0% TNFa-plus-vehicle, 100% no-TNFa wells.
Experiment [2] is described as follows: inhibitors of mutant huntingtin aggregation, primary screen, imaging, exon1htt(103Q)mCFP cells, high-content imaging (AID 483).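 Also: compound exposure lasted 3 days before fixation.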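 As to nuclei count: percent of the per-plate median nuclei count of sample wells.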 The conditions noted are these: exon1htt(103Q)mCFP cell line, aggregate imaging, at 2 µM; inhibition of aggregation: stronger effect = higher value; nuclei count: measured here: cell count, toxicity.
A short description of experiment [3]: inhibitors of E-selectin induction by TNFa, primary screen, imaging, HUVEC, immunofluorescence, MLSMR starter and 10KST1 sets (AID 487;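 active = visually confirmed hit in the image check and inhibition above 20%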;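 as to inhibition: signal is fraction of cell area covered by stained E-selectin grains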;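 as to nuclei count: 100% = median nuclei count of all wells on the same plate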). The conditions noted are these: HUVEC TNFalpha-induced E-selectin immunofluorescence imaging, at 2 µM; inhibition: stronger effect = higher value; nuclei count: measured here: cell number, toxicity.
For experiment [4], the target named is Voltage-gated potassium channel subunit beta-2 (Rattus norvegicus) (UniProt P62483). The experiment is described as follows: KvBeta enzyme negative modulators, primary screen, biochemical, NADPH fluorescence (AID 622;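 active = fluorescence slope higher than the sample average by over 3 SD, cut at about -0.22 in these data, passing the limit was not always enough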;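 also: slope of raw intensity against log time taken from 70 to 1610 s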). To be noted: recombinant KvBeta, 4-cyanobenzaldehyde reduction, at 10 µM, stronger effect = higher value.
Voltage-gated potassium channel subunit beta-2 (Rattus norvegicus), sequence (P62483 whole entry, looked up): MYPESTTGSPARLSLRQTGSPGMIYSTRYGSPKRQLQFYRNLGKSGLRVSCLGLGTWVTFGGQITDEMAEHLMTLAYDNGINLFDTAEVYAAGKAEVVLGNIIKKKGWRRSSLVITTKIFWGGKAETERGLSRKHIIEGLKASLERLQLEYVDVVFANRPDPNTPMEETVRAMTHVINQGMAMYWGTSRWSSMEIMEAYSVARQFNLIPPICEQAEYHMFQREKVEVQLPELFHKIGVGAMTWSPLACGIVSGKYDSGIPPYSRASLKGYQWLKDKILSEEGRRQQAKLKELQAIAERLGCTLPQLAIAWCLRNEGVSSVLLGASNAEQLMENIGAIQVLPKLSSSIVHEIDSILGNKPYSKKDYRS
The target is the same in experiment [5]. The experiment is described as follows: KvBeta positive modulators, primary screen, biochemical, NADPH fluorescence (AID 623;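 active = NADPH fluorescence slope more negative than the mean of all samples by about 3 SD, 99.7% confidence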;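 also: fluorescence intensity change per second fitted from 20 to 320 s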). To be noted: Recombinant KvBeta, NADPH fluorescence decrease slope, 10 min; at 10 µM; stronger effect = lower value.
Experiment [6] addresses Alpha-2C adrenergic receptor (Homo sapiens) (UniProt P18825). The experiment is described as follows: modulators of alpha2C/GIRK thallium flux, primary screen, cell-based, HEK293 alpha2C/GIRK1/2 (AID 624;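 active = fluorescence slope after compound addition differing from the mean of all screened samples at 99.7% confidence, in either direction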;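 also: slope of fluorescence ratio to pre-addition baseline per second over 15 to 24 s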). To be noted: thallium flux BTC fluorescence, at 10 µM, actives lie on both sides.
Experiment [7] can be described thus: inhibitors of Sendai virus-induced IRF3 signaling, primary screen, TLR/RLR signaling modifier project, cell-based, Sendai virus stimulus, luciferase, 10K MLSCN set (AID 602276;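 active = inhibition at or above 50% at 10 µM; inactive = inhibition below 50%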;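 also: firefly luciferase from ISG56 promoter only with Renilla not read in this screen; 0% = Sendai virus plus DMSO and 100% = medium plus DMSO without virus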). To be noted: HEK293 RL24 IRF3 luciferase reporter, at 10 µM, stronger effect = higher value.
Experiment [8] is described as follows: inhibitors of poly I:C-induced TLR3 signaling, primary screen, cell-based, poly I:C stimulus, luciferase, 10K MLSCN set (AID 602277;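 active = inhibition of the reporter signal at or above 50%; inactive = inhibition below 50%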). The conditions noted are these: HEK293-TLR3 RL24 IRF3 luciferase reporter, at 10 µM, stronger effect = higher value. A general note: Reporter assays use an easily measured gene product as a stand-in for the process of interest.

Activity calls are given as the source filed them.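 The calls were made as follows, unless noted: active = visual image review flags a hit and inhibition of aggregation exceeds 20%; inconclusive = visual hit but inhibition at or below 20%; inactive = no hit on visual image review.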

What is called inhibition is the drop in the measured response relative to a control, in per cent.

Alpha-2C adrenergic receptor (Homo sapiens), sequence (P18825 whole entry, looked up): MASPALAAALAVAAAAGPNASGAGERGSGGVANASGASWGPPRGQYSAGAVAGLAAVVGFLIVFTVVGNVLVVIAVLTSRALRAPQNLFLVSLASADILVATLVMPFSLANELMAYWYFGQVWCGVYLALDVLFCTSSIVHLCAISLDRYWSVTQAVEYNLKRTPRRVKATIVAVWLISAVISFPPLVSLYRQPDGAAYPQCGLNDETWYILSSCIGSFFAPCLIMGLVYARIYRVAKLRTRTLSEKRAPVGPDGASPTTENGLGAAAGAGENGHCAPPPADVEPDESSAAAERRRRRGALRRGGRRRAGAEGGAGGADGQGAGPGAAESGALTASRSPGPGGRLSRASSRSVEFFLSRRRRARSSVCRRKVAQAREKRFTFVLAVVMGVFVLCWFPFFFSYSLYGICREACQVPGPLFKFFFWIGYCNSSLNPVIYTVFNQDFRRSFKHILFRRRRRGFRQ

For `C=CCn1c(SCC(=O)O)nnc1-c1cccc(Cl)c1`, the cell count in experiment [1] was 753. For the same compound, the inhibition in experiment [1] is 1.3% (inactive); in experiment [3] it was 19.3% (inactive); in experiment [7] it was 8.76% (inactive); in experiment [8], 18.9% (inactive). Further, in experiment [2], the inhibition of aggregation was -0.4% (inactive). For the same compound, the results for the nuclei count in experiment [2] and in experiment [3] were 103% and 108%, respectively. For the same compound, the fluorescence slope in experiment [4] was -0.453 (inactive). Moreover, the NADPH fluorescence slope in experiment [5] was -8e-06 (inactive). Further, the slope in experiment [6] was 0.00296 (inactive).
With `CC(=O)N1CCN(c2ccc(N=Cc3c(O)n(Cc4ccccc4)c(=O)[nH]c3=O)cc2)CC1`, the cell count in experiment [1] was 344. The inhibition in experiment [1] was 6.8% (inactive); in experiment [3], -9.7% (inactive); in experiment [7] it was 14.1% (inactive); in experiment [8], 22.9% (inactive). In addition, the inhibition of aggregation in experiment [2] was -13.5% (inactive). For the same compound, the nuclei count came out at 102% in experiment [2] and 105% in experiment [3]. The fluorescence slope in experiment [4] is -0.525 (inactive). Moreover, the NADPH fluorescence slope in experiment [5] is 1.9e-05 (inactive). Besides, the slope in experiment [6] was 0.00469 (inactive).
Consider `COc1ccccc1-n1c(=O)[nH]c2c(C(N)=O)nc(CC(C)C)nc21`, for which the cell count in experiment [1] came to 809. Also, the inhibition in experiment [1] was -0.5% (inactive); in experiment [3], 2.2% (inactive); in experiment [7] it was 13% (inactive); in experiment [8], 32.3% (inactive). For the same compound, the inhibition of aggregation in experiment [2] is -23.3% (inactive). The nuclei count is 105% in experiment [2] and 117% in experiment [3]. In experiment [4], the fluorescence slope is -0.58 (inactive). For the same compound, in experiment [5], the NADPH fluorescence slope is -3e-05 (inactive). The slope in experiment [6] is 0.00821 (inactive).
As for `CCC(=O)N1Cc2ccccc2-c2ccccc2C1=O`, in experiment [1], the cell count was found to be 642. The inhibition in experiment [1] is 3% (inactive); in experiment [3] it was 11% (inactive); in experiment [7] it was 12.1% (inactive); in experiment [8], 12.9% (inactive). Moreover, the inhibition of aggregation in experiment [2] is -14.4% (inactive). Moreover, the nuclei count was found to be 98.3% in experiment [2] and 126% in experiment [3]. In addition, the fluorescence slope in experiment [4] is -0.618 (inactive). Moreover, the NADPH fluorescence slope in experiment [5] was -1.2e-05 (inactive). Besides, the slope in experiment [6] was 0.006 (inactive).
Take `CC1CCN(Cc2ccc(NC(=O)C3CCN(c4nnc(-n5cccc5)s4)CC3)cc2)CC1`: the cell count in experiment [1] is 720. Besides, the inhibition in experiment [1] was -3% (inactive); in experiment [3], 44.3% (inactive); in experiment [7], 10.3% (inactive); in experiment [8], 44% (inactive). Besides, the inhibition of aggregation in experiment [2] was 13.7% (inactive). The nuclei count in experiment [2] is 50.5%; in experiment [3] it was 97.9%. The fluorescence slope in experiment [4] was -0.409 (inactive). For the same compound, the NADPH fluorescence slope in experiment [5] is -5.4e-05 (inactive). Also, the slope in experiment [6] was 0.0059 (inactive).
For `Cn1c2c(c(=O)n(C)c1=O)C(CC(=O)Nc1ccccc1)C(=O)N2` (centres undefined), the cell count in experiment [1] was 604. In addition, the inhibition was -3.5% (inactive) in experiment [1], -81.2% (inactive) in experiment [3], 10.9% (inactive) in experiment [7] and 22.4% (inactive) in experiment [8]. Besides, the inhibition of aggregation in experiment [2] is -2.9% (inactive). For the same compound, the nuclei count was found to be 72% in experiment [2] and 152% in experiment [3]. Further, in experiment [4], the fluorescence slope was -0.597 (inactive). In addition, the NADPH fluorescence slope in experiment [5] is -3.5e-05 (inactive). In addition, in experiment [6], the slope was 0.00726 (inactive).
Regarding `COc1ccccc1N1CCN(c2cc(=O)n(Cc3ccc(F)cc3)c(=O)[nH]2)CC1`, the cell count in experiment [1] was found to be 503. Moreover, the inhibition is -2.8% (inactive) in experiment [1], 11.7% (inactive) in experiment [3], 17.1% (inactive) in experiment [7] and 29.3% (inactive) in experiment [8]. Further, in experiment [2], the inhibition of aggregation is 2% (inactive). The figures for the nuclei count in experiment [2] and in experiment [3] were 44% and 106%, respectively. Further, in experiment [4], the fluorescence slope was -0.569 (inactive). For the same compound, the NADPH fluorescence slope in experiment [5] is -3.7e-05 (inactive). Moreover, the slope in experiment [6] is 0.00657 (inactive).
As for `CCOC(=O)N(C)c1ccc(C(O)(C(F)(F)F)C(F)(F)F)cc1`, the cell count in experiment [1] stood at 601. Moreover, the inhibition in experiment [1] was -8.6% (inactive); in experiment [3], -58.6% (inactive); in experiment [7], -1.35% (inactive); in experiment [8], 100% (active). In addition, the inhibition of aggregation in experiment [2] is -12.5% (inactive). In addition, the results for the nuclei count in experiment [2] and in experiment [3] were 105% and 109%, respectively. Also, in experiment [4], the fluorescence slope was -0.369 (inactive). Also, in experiment [5], the NADPH fluorescence slope is -6.4e-05 (inactive). Further, the slope in experiment [6] is 0.0041 (inactive).
Turning to `Cc1nc2ccccn2c1/C(O)=C1\C(=O)C(=O)N(CCCN(C)C)C1c1ccc(F)cc1` (centres undefined), the cell count in experiment [1] was 507. The inhibition is 21.6% (inactive) in experiment [1], -54.5% (inactive) in experiment [3], 6.26% (inactive) in experiment [7] and 3.28% (inactive) in experiment [8]. Further, in experiment [2], the inhibition of aggregation was -28.8% (inactive). Moreover, the nuclei count is 92.5% in experiment [2] and 122% in experiment [3]. Besides, the fluorescence slope in experiment [4] was -0.566 (inactive). For the same compound, the NADPH fluorescence slope in experiment [5] was 1.9e-05 (inactive). In experiment [6], the slope was 0.00687 (inactive).
For the compound `CCOC(=O)CNC(=O)CSc1ncnc2c1cnn2Cc1ccccc1`, in experiment [1], the cell count turned out to be 597. Besides, the inhibition was 12.6% (inactive) in experiment [1], -157% (inactive) in experiment [3], 2.57% (inactive) in experiment [7] and 24.8% (inactive) in experiment [8]. Moreover, in experiment [2], the inhibition of aggregation was -12.1% (inactive). The figures for the nuclei count in experiment [2] and in experiment [3] were 103% and 134%, respectively. In experiment [4], the fluorescence slope is -0.374 (inactive). Moreover, the NADPH fluorescence slope in experiment [5] was -0.000157 (inactive). The slope in experiment [6] was 0.0067 (inactive).
For `O=C(CSc1ccc2nnc(-c3ccccc3)n2n1)N1CCN(c2ccccc2)CC1`, the cell count in experiment [1] came out at 616. The inhibition is 0.3% (inactive) in experiment [1], -34.8% (inactive) in experiment [3], -9.77% (inactive) in experiment [7] and 3.8% (inactive) in experiment [8]. The inhibition of aggregation in experiment [2] was 9.9% (inactive). Besides, the values for the nuclei count in experiment [2] and in experiment [3] were 110% and 111%, respectively. Besides, the fluorescence slope in experiment [4] was -0.592 (inactive). For the same compound, the NADPH fluorescence slope in experiment [5] is -3.7e-05 (inactive). In experiment [6], the slope is 0.00674 (inactive).
`CCCC(=O)Nc1cc(C)c2c(=O)oc3ccccc3c2n1`: the cell count in experiment [1] worked out at 627. In addition, the inhibition in experiment [1] was -24.4% (inactive); in experiment [3], -37.2% (inactive); in experiment [7] it was -9.8% (inactive); in experiment [8], -24.7% (inactive). Besides, the inhibition of aggregation in experiment [2] is -6.5% (inactive). Also, the results for the nuclei count in experiment [2] and in experiment [3] were 97.4% and 121%, respectively. Also, the fluorescence slope in experiment [4] is -0.447 (inactive). Also, the NADPH fluorescence slope in experiment [5] was -7.8e-05 (inactive). The slope in experiment [6] was 0.0057 (inactive).
With `CC1=CCC2C(=O)N(c3nc(C)cc(C)n3)C(=O)C2C1` (centres undefined), the cell count in experiment [1] stood at 332. Moreover, the inhibition is 4.2% (inactive) in experiment [1], -124% (inactive) in experiment [3], 12.7% (inactive) in experiment [7] and 21.2% (inactive) in experiment [8]. The inhibition of aggregation in experiment [2] was 9% (inactive). The nuclei count in experiment [2] was determined as 85.6%; in experiment [3], 105%. In addition, the fluorescence slope in experiment [4] was -0.53 (inactive). The NADPH fluorescence slope in experiment [5] was -7.2e-05 (inactive). Besides, the slope in experiment [6] is 0.00507 (inactive).
Consider `O=C(Nn1cnnc1)c1cc2c(s1)CCCC2`, for which the cell count in experiment [1] was determined as 346. The inhibition was -3.4% (inactive) in experiment [1], -41.7% (inactive) in experiment [3], -4.21% (inactive) in experiment [7] and 7.24% (inactive) in experiment [8]. In experiment [2], the inhibition of aggregation was -5.7% (inactive). The nuclei count in experiment [2] worked out at 108%; in experiment [3], 112%. In experiment [4], the fluorescence slope was -0.411 (inactive). In addition, the NADPH fluorescence slope in experiment [5] is -4.9e-05 (inactive). In addition, in experiment [6], the slope is 0.00357 (inactive).
